Results reported in the supplement of paper PMC10849652.
Targets with a hit are over-represented here; the source holds about 8,800 in all. About 0.5% of all pairs of compound and target were hits. Values without a mark were called inactive.

Legend:
Assay in all cases: log2 fold change, soluble protein after heating vs DMSO (PISA); higher = thermal stabilisation; K562 lysate, 10 uM; active = over 0.2 and 3.5 SD of the protein, either way, in both replicates (recomputed)
[1] = compound: NCC(=O)Nc1ccc(-n2nc(C(F)(F)F)cc2-c2ccc3c(ccc4ccccc43)c2)cc1
Outline: (§1)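 Dounce homogenisation of K562 pellets in PBS pH 7.4 with 1 mM MgCl2 produced a crude extract, used at 1 mg/mL protein. Exposure to 10 μM compound lasted 30 min, and aliquots were then heated for 3 min across 48°C-58°C, pooled and brought to 0.5% NP-40 at 4°C. The supernatant after 21,000xg for 90 min was quantified by TMTpro 16plex LC-MS/MS with channel sums equalised. Duplicate values are given as log-two fold change in thermal stability relative to solvent controls.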

vorinostat = compound: O=C(CCCCCCC(=O)Nc1ccccc1)NO [vorinostat]
Outline: as §1

silmitasertib = compound: O=C(O)c1ccc2c(c1)nc(Nc1cccc(Cl)c1)c1ccncc12 [silmitasertib]
Outline: as §1

[2] = compound: O=C1NC(=O)C(c2cnc3ccccn23)=C1c1cn2c3c(cc(F)cc13)CN(C(=O)N1CCCCC1)CC2
Outline: as §1

entospletinib = compound: c1cn2cc(-c3ccc4cn[nH]c4c3)nc(Nc3ccc(N4CCOCC4)cc3)c2n1 [entospletinib]
Outline: as §1

UniProt P53609, sequence (P53609 whole entry, looked up): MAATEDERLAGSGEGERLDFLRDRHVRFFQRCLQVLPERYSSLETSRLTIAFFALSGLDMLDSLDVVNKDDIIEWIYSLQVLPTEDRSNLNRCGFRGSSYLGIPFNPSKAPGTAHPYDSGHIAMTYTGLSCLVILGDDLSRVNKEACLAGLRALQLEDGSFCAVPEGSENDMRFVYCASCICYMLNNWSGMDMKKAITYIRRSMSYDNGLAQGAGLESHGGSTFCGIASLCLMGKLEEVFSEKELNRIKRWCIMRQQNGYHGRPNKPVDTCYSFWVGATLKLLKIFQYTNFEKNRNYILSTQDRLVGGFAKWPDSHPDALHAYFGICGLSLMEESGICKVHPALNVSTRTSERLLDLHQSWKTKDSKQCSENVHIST
UniProt O00625, sequence (O00625 whole entry, looked up): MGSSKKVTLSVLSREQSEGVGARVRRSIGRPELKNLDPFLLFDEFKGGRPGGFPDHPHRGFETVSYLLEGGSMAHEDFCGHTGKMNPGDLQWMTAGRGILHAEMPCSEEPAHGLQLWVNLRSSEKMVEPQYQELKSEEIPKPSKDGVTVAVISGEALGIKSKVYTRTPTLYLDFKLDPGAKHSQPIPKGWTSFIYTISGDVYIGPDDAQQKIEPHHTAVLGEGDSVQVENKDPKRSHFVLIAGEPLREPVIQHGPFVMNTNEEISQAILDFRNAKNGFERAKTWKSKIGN
UniProt Q8TD55, sequence (Q8TD55 whole entry, looked up): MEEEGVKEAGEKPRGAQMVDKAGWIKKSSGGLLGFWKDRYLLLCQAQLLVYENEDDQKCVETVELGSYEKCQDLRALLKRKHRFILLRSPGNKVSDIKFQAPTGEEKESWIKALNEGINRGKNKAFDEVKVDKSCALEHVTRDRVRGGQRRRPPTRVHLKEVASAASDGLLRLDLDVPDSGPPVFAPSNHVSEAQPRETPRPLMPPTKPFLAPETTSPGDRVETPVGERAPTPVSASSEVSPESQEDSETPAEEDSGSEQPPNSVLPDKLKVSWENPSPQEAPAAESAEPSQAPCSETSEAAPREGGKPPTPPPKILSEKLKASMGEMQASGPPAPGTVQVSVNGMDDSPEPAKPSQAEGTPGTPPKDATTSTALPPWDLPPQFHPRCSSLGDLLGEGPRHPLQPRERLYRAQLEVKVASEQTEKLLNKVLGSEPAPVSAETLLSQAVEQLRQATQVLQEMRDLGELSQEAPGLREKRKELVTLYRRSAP
UniProt O75569, sequence (O75569 whole entry, looked up): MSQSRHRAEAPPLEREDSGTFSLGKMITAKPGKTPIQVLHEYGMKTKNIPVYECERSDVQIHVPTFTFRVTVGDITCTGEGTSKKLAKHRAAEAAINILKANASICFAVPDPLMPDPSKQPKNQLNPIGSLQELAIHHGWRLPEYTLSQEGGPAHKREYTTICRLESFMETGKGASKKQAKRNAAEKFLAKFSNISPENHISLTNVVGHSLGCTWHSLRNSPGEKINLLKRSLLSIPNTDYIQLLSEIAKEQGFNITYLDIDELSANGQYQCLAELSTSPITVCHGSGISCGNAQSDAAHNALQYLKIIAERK
UniProt Q8N4L2, sequence (Q8N4L2 whole entry, looked up): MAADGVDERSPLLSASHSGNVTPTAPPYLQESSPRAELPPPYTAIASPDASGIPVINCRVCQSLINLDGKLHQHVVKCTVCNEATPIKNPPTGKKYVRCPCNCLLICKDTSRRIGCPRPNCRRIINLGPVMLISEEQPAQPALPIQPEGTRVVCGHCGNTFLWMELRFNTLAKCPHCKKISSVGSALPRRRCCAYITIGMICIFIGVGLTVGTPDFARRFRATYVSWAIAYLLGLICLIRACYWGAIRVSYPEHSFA
UniProt Q15269, sequence (Q15269 whole entry, looked up): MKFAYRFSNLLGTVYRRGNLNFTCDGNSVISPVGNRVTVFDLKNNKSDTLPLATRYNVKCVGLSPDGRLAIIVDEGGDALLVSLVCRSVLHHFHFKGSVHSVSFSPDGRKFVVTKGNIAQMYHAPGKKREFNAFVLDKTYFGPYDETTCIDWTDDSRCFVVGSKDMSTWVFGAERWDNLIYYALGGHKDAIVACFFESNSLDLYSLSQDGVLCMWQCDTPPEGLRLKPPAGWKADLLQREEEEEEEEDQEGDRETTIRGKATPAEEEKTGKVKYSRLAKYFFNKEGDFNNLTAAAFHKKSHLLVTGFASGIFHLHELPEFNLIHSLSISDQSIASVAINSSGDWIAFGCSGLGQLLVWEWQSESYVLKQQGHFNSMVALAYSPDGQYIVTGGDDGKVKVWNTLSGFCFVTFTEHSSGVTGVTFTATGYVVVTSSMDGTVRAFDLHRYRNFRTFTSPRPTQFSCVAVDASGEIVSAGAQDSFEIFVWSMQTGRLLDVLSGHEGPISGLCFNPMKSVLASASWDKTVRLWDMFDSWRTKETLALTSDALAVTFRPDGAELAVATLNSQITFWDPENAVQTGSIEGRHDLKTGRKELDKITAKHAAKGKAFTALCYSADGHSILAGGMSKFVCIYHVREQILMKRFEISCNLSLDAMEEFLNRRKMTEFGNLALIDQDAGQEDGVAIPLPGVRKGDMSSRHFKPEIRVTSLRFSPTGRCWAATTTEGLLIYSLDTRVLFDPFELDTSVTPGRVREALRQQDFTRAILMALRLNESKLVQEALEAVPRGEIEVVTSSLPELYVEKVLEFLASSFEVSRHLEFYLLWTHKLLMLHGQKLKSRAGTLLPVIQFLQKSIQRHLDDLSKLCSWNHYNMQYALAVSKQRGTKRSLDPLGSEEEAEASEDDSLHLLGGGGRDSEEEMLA
UniProt Q01813, sequence (Q01813 whole entry, looked up): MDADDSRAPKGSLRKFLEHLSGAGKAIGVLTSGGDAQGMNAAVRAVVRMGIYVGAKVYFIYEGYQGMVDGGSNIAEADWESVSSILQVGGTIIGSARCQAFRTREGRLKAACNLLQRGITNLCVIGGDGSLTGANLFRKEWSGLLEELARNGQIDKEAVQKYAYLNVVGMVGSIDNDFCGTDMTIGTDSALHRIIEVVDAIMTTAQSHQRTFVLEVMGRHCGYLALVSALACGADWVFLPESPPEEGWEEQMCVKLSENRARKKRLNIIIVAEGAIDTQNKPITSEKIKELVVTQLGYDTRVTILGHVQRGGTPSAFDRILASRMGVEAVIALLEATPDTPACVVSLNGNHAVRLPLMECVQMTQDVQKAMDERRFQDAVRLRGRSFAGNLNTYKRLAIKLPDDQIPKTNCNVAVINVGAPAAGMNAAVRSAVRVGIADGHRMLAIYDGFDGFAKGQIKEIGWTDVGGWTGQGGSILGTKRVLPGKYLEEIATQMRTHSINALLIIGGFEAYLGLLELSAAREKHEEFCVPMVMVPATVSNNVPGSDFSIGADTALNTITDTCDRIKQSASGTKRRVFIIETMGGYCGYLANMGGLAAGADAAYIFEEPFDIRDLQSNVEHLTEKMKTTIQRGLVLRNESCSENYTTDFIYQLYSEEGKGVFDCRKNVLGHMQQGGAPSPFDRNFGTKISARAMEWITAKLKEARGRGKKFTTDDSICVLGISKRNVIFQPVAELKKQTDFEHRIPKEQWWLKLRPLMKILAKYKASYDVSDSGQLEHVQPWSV
UniProt P54277, sequence (P54277 whole entry, looked up): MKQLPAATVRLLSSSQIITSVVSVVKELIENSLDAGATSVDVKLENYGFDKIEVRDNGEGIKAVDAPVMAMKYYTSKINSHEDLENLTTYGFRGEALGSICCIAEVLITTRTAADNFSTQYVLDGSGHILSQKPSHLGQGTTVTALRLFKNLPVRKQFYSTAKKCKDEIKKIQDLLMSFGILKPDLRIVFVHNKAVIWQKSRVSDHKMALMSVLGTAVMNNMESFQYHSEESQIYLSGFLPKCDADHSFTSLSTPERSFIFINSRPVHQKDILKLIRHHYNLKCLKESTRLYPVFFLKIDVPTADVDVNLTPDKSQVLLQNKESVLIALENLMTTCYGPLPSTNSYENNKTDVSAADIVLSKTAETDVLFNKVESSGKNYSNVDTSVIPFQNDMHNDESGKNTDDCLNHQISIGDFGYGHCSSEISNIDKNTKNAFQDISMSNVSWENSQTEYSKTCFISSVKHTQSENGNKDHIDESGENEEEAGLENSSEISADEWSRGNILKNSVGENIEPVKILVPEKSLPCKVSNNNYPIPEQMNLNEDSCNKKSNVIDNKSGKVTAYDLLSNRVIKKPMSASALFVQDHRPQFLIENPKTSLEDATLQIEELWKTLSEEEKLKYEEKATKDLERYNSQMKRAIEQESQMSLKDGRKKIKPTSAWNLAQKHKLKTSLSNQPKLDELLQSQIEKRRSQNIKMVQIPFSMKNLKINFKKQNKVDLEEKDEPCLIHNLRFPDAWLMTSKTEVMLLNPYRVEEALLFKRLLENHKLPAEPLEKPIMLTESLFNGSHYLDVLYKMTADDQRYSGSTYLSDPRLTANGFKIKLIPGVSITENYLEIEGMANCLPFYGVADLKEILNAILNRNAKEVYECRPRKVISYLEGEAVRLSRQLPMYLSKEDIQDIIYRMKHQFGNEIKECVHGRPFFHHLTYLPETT
UniProt Q13362, sequence (Q13362 whole entry, looked up): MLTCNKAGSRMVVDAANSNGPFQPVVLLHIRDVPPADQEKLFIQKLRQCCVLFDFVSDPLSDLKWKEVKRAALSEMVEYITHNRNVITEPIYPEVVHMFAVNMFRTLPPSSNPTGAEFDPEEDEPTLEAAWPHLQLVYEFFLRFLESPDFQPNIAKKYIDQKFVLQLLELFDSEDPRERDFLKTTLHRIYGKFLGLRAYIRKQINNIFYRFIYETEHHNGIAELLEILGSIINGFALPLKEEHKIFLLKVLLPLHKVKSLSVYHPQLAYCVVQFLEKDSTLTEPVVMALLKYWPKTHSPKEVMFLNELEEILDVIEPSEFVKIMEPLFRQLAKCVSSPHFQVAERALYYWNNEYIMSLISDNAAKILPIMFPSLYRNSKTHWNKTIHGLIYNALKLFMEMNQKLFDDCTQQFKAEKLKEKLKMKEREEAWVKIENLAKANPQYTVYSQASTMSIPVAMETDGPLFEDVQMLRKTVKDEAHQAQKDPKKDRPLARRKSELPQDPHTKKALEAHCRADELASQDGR
UniProt Q15004, sequence (Q15004 whole entry, looked up): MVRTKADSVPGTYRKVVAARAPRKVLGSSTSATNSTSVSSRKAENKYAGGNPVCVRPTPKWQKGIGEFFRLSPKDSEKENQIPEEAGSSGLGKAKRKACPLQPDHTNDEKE

Row | Target | log2 fold change [1] | log2 fold change (vorinostat) | log2 fold change (silmitasertib) | log2 fold change [2] | log2 fold change (entospletinib)
1 | PIP4P2 (UniProt Q8N4L2) | 0.004 | 0.029 | 0.034 | 0.034 | -0.05
2 | PRKACB isoform 2 (UniProt P22694) | -0.014 | -0.018 | 0.054 | 0.002 | 0.042
3 | PCLAF (UniProt Q15004) | 0.022 | -0.29 (active) | -0.029 | -0.025 | 0.009
4 | PLEKHO2 (UniProt Q8TD55) | 0.045 | -0.103 | 0.347 | -0.018 | 0.082
5 | PIK3CG (UniProt P48736) | -0.111 | -0.037 | 0.04 | -0.027 | -0.073
6 | PPP2R5C isoform 5 (UniProt Q13362) | 0.002 | 0.049 | 0.019 | 0.022 | 0.011
7 | PRKRA (UniProt O75569) | 0.023 | -0.773 (active) | -0.022 | 0.024 | 0.041
8 | PPP3CA isoform 2 (UniProt Q08209) | 0.006 | 0.042 | 0.014 | -0.025 | 0.066
9 | PIR (UniProt O00625) | 0.015 | 0.035 | -0.049 | -0.013 | -0.035
10 | PWP2 (UniProt Q15269) | 0.007 | -0.547 (active) | 0.029 | -0.014 | 0.019
11 | PGGT1B (UniProt P53609) | -0.038 | 0.08 | 0.109 | -0.029 | -0.054
12 | PFKP (UniProt Q01813) | 0.004 | 0.009 | 0.008 | 0.03 | 0.049
13 | PMS1 (UniProt P54277) | 0.01 | -0.342 (active) | 0.018 | 0.026 | -0.011
